91 compounds from PubChem BioAssay AID651997 (Sanford-Burnham Center for Chemical Genomics, 2013) can be followed below.

Screen size: about 2,400 compounds; about 700 (29%) were called active. The list is a sample of the results. Values without a mark were called inactive.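 The calls were made as follows: active = inhibition of at least 50%; inactive = the rest.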

In the test the target is G-protein coupled receptor 183 (Homo sapiens) (UniProt P32249). Put plainly: EBI2 antagonist hit retest, beta-arrestin, confirmation, cell-based, single concentration, luminescence, 7a,25-OHC stimulation (AID 651997). The settings on record: 7a,25-OHC antagonism, at 5 µM, stronger effect = higher value.
Chain of G-protein coupled receptor 183 (Homo sapiens) (P32249 whole entry, looked up): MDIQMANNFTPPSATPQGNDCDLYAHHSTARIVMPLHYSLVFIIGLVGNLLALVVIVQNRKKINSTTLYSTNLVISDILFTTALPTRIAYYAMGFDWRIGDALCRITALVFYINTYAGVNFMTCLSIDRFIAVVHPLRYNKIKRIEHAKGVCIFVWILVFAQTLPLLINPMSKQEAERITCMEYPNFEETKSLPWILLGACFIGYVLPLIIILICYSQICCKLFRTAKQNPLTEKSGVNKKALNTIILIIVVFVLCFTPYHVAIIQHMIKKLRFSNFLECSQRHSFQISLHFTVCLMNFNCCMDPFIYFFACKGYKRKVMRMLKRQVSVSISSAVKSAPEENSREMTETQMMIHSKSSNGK
On to `Cc1cc(C)c2c(=O)n3c(nc2c1)C(CC(C)C)NC(=O)c1cc2ccccc2cc1-3` (stereo unspecified), for which the inhibition (usually the change of the read-out against control, counted positive when it falls) is 61.4% (active). Take `O=C(/C=C/c1cccc([N+](=O)[O-])c1)N1CCN(Cc2ccccc2)CC1`: the inhibition is 29.4%. To `COc1ccc([C@H]2CC(=O)C=C(c3ccc(C)cc3)C2)cc1` belongs 56.3% (active).

On to `Cc1ccc(CSCCNC(=O)CN(c2ccc(F)cc2)S(C)(=O)=O)cc1`, for which the inhibition is 23.3%.

As to `O=C(C(c1ccccc1)c1ccccc1)N1CCN(CC(O)COc2ccccc2)CC1` (stereo unspecified), the inhibition was 15.3%. Regarding `Cc1ccc(N2CC(C(=O)Nc3ccc(S(=O)(=O)N4CCCC4)cc3)CC2=O)cc1C` (stereo unspecified), the inhibition is 34.7%.

In the case of `O=C(CCc1ccccc1)NNC(=O)COc1ccc(Cl)cc1`, the inhibition was 17.4%. As to `O=C(COc1ccc2ccccc2c1)N1CCN(C(=O)c2cccs2)CC1`, the inhibition is 61% (active). In the case of `COc1ccc(NC(=O)N2CCC(Cc3ccccc3)CC2)cc1` it was 55% (active); in that of `COc1ccc(N(CC(=O)Nc2cc(OC)ccc2OC)S(=O)(=O)c2c(C)noc2C)cc1`, 21.2%; in that of `Cc1cc(C)cc(Oc2nc3c(C)cccn3c(=O)c2/C=C(\C#N)C(=O)NC2CCS(=O)(=O)C2)c1` (stereo unspecified), 44.9%.

As for `CCOc1ccc(C(C)=O)cc1COC(=O)c1cnc(Cl)c(Cl)c1`, the inhibition is 14.3%. For `Cc1nc(-c2ccccc2)sc1C(=O)/C=C/c1ccccc1`, the inhibition was 52.2% (active). `CCCCN=C1C([N+](=O)[O-])=CC=C2C1=NC1(CCCCC1)N2O`: the inhibition was 38.6%. In the case of `Cc1ccc(S(=O)(=O)NCCNC(C)c2ccc(Br)cc2)cc1` (stereo unspecified) it was 9.45%; in that of `COc1ccccc1N1CCN(C(=O)c2cc(-c3ccc(Br)cc3)on2)CC1`, 20.4%. As to `COc1ccc(OCC(=O)N2CCN(C(=O)c3cccs3)CC2)cc1`, the inhibition is 30.8%.

With `CCOc1ccc(CN(Cc2ccco2)S(=O)(=O)c2ccc(-n3cnnn3)c(OC)c2)cc1`, the inhibition was 24.7%. In the case of `Cc1nc2ccc(C(=O)N3CCN(c4ccccc4)CC3)cc2s1`, the inhibition is 40.5%. In the case of `CC(=O)/C(=N\Nc1ccc(Cl)cc1Cl)Sc1cccc2cccnc12` it was 43.2%. Take `O=C(c1cc2ccccc2s1)N1CCN(c2ccccn2)CC1`: the inhibition is 55.7% (active).

Turning to `CC1CCc2sc3nc(N4CCN(CCO)CC4)n4ncnc4c3c2C1` (stereo unspecified), the inhibition was 67.9% (active). In the case of `N#Cc1ccc(C2=CC(=O)C[C@H](c3ccc(Cl)cc3)C2)cc1` it was 53.7% (active). Consider `COc1ccc(-c2nc(N)ncc2-c2ccc(Cl)cc2)c(O)c1`, for which the inhibition is 58.9% (active). In the case of `O=C(/C=C/c1ccc(Cl)cc1)N1CCN(c2ccccc2[N+](=O)[O-])CC1` it was 88.6% (active); in that of `COc1ccc(OC)c(C(=O)c2coc3ccc(O)c(CN4CCOCC4)c23)c1`, 22.3%; in that of `CCCCC(=O)N(C)c1c(CC)nc2c(OCc3ccc(Cl)cc3Cl)cccn12`, 35.5%. On to `O=C(NCCNc1ccc([N+](=O)[O-])cc1)c1cccc2c(Br)cccc12`, for which the inhibition was 38%. To `O=C(Nc1ccc(S(=O)(=O)N2CCCCC2)cc1)C1CC(=O)N(c2ccc(F)cc2)C1` (stereo unspecified) belongs 17.5%.

With `COc1cccc(NC(=O)Cn2c3ccc(F)cc3c3nc4n(c(=O)c32)CCS4)c1`, the inhibition was 41.9%. As for `COc1ccc(-c2cn(-c3ccc(OC)cc3)c(=S)[nH]2)cc1`, the inhibition was 68% (active). As to `COc1ccc2cc(C3=CC(=O)C[C@H](c4ccc5c(c4)OCO5)C3)ccc2c1`, the inhibition is 51.4% (active). To `O=C(NCc1ccc(Cl)cc1)c1cc(=O)nc2sc(-c3ccccc3)nn12` belongs 36%; to `Cc1cc(OCCOc2cccc3cccnc23)c(C)cc1Cl`, 38.3%; to `Cc1cccc(NC(=O)CN2CCN(C(=O)C3CCN(C(=O)/C=C/c4ccccc4)CC3)CC2)c1C`, 45%. In the case of `O=C(Nc1ncc2c(n1)CC(c1ccco1)CC2=O)c1ccc(Cl)cc1` (stereo unspecified) it was 10.5%; in that of `CCOC(=O)C1CCN(C(=O)COc2cc(C)c(Br)c(C)c2)CC1`, 59% (active); in that of `O=C(c1ccc(-n2cnnn2)cc1)N1CCN(C(c2ccccc2)c2ccccc2)CC1`, 55.9% (active).

Turning to `COc1ccc(-c2cc(C3CCN(c4ncccc4[N+](=O)[O-])CC3)[nH]n2)cc1`, the inhibition was 32.3%.

As for `COc1cccc(-c2cc(C(=O)N3CCN(c4ccccc4OC)CC3)no2)c1`, the inhibition is 42.9%.

Turning to `O=C(c1cc2ccccc2o1)N1CCN(S(=O)(=O)c2ccc(Cl)s2)CC1`, the inhibition is 70.7% (active). Regarding `c1ccc(C(c2ccccc2)N2CCN(Cc3nnnn3C3CCCCC3)CC2)cc1`, the inhibition is 34%. Turning to `Cc1ccc(OCC(=O)N2CCN(S(=O)(=O)c3ccc(Cl)s3)CC2)cc1C`, the inhibition was 79% (active). To `O=C(CC(c1ccccc1)c1ccccc1)NCC(O)c1ccc([N+](=O)[O-])cc1` (stereo unspecified) belongs 32.1%; to `O=C(/C=C/c1cccc(C(F)(F)F)c1)N1CCN(c2ccccn2)CC1`, 28.2%; to `CCOC(=O)N1CCN(C(=O)COc2ccc(Br)cc2)CC1`, 75.6% (active). To `COc1cc(/C=C(\C#N)C(=O)Nc2ccc3ccccc3c2)c([N+](=O)[O-])cc1OC` belongs 48.2%; to `Cc1ccc(O/C=C2\OC(=O)c3ccccc32)cc1`, 16%; to `CC(C)Cc1ccc(-c2cc3nc(NCc4cccc(Cl)c4)ccn3n2)cc1`, 51.8% (active).

Turning to `O=C(NCc1ccc(Cl)cc1)C1CCN(S(=O)(=O)c2cccs2)CC1`, the inhibition is 23%. As for `Cc1cccc(-n2c(O)c(C=Nc3ccccc3N)c(=O)[nH]c2=O)c1`, the inhibition is 13.2%. To `COc1ccccc1CCNC(=O)C1CCN(C(=O)/C=C/c2ccccc2)CC1` belongs 64.2% (active). In the case of `Cc1cccc(N2CCN(C(=O)c3cc4c(=O)[nH]c5ccccc5c4n3C)CC2)c1C` it was 75.1% (active); in that of `CCOc1ccc(CCN2C(=S)N([C@@H](CC(C)C)CN3CCC[C@@H]3CN3C(=S)NC[C@@H]3Cc3ccc(O)cc3)C[C@@H]2Cc2ccc(O)cc2)cc1`, 26.9%; in that of `COc1ccc(Nc2cc(Sc3ccc(OC)cc3)ncn2)cc1`, 25.1%.

With `Cc1cc(Cl)c2oc(C(=O)N3CCC(O)(c4ccccc4)CC3)c(C)c2c1`, the inhibition was 43.3%. Consider `O=C(COc1ccc(Cl)cc1)N1CCN(S(=O)(=O)c2ccc(Cl)cc2)CC1`, for which the inhibition was 72.8% (active). To `CC(=O)c1nn(-c2ccc(C)cc2)cc1C(=O)c1cccc(Br)c1` belongs 45.6%; to `CCCC1CCC(=NNC(=S)NCCc2ccccc2)CC1` (stereo unspecified), 23.4%. For `Cc1cc(OCC(=O)N2CCN(c3ncccn3)CC2)ccc1Cl`, the inhibition was 50.9% (active).

As for `CCN1CCN(C(=O)CSc2ccc(C)cc2)CC1`, the inhibition is 27.6%.

For `CCC(C)(C)NC(=O)c1cc([N+](=O)[O-])ccc1N1CCCCC1`, the inhibition was 42.4%. Regarding `COc1ccc(CNC(=O)CN(c2ccc(OC)c(Cl)c2)S(=O)(=O)c2ccc(C)cc2)cc1`, the inhibition was 6.43%. Turning to `CCN(CC(=O)NCc1cccs1)C(=O)/C=C/c1ccc(C)cc1`, the inhibition is 85.2% (active).

Regarding `O=C(c1cc(=O)c2ccccc2o1)N1CCN(c2ccccc2)CC1`, the inhibition was 20.1%.

`COc1ccccc1N1CCN(C(=O)c2cc(=O)c3cc(C)ccc3o2)CC1`: the inhibition is 76% (active). To `O=C(COc1ccc2c(c1)CCC2)N1CCN(c2ccc(F)cc2)CC1` belongs 25%; to `Cc1cccc(N=C2NC(=O)/C(=C/c3cn(C)c4ccccc34)S2)c1`, 33.9%; to `COc1cccc(NC(=O)Cn2c3ccccc3c3nc4n(c(=O)c32)CCS4)c1`, 30.1%.

Regarding `COc1ccc(C(c2nnnn2C2CCCC2)N2CCN(C/C=C/c3ccccc3)CC2)cc1` (stereo unspecified), the inhibition was 39.9%. Regarding `COc1ccc(C(=O)/C=C/c2ccc(OC3CSC3)cc2)cc1`, the inhibition is 25.8%. Turning to `Cc1ccc(S(=O)(=O)N2CCN(C(=O)CSc3cc(C)ccc3C)CC2)c(C)c1`, the inhibition was 33.4%.

`CC(C)N(Cc1ccccc1)C(=S)Nc1ccc(OC(F)F)cc1`: the inhibition was 24.2%. In the case of `FC(F)(F)Oc1ccccc1C(c1nnnn1C1CCCCC1)N1CCN(C/C=C/c2ccccc2)CC1` (stereo unspecified) it was 23%.

`Fc1ccccc1/C=N/Nc1cc(N2CCCCC2)ncn1`: the inhibition is 55% (active). In the case of `N#Cc1ccc(C(c2nnnn2CCc2ccccc2)N2CCCCCC2)cc1` (stereo unspecified) it was 34.1%; in that of `O=C(c1cc2cc(F)ccc2[nH]1)N1CCN(c2ccc(F)cc2)CC1`, 43.5%.

Consider `Cc1cccc(OCC(O)CN2CCN(S(=O)(=O)c3ccc(C)cc3C)CC2)c1` (stereo unspecified), for which the inhibition was 35.6%. In the case of `COc1ccc(-c2cc(NC=O)c3ncc(-c4cccc(C(=O)N(C)C)c4)n3c2)c(OC)c1` it was 23.2%; in that of `Cc1ccc(-c2nn(-c3ccccc3)cc2/C=C/C(=O)Nc2cccc(S(N)(=O)=O)c2)cc1`, 25.3%. To `COc1ccc(/C=N/N=C/c2c[nH]c(=O)c(C#N)c2Nc2ccccc2)cc1` belongs 79.2% (active). Regarding `COc1ccc(/C=C/C(=O)c2ccc(OC)cc2O)cc1`, the inhibition was 41.6%. Regarding `Cc1ccc2oc(=O)c3cnn(CC(=O)N4CCCCCC4)c3c2c1`, the inhibition is 31%. As for `COc1ccc([C@H]2CC(=O)C=C(/C=C/c3ccc(Cl)cc3)C2)cc1`, the inhibition was 20.8%. In the case of `CN(Cc1ccc(F)cc1)C(=O)COc1ccc2ccccc2c1` it was 84% (active).

As to `O=C(CSc1ccccc1)Nc1cc(Cl)ccc1Oc1ccccc1`, the inhibition is 45%. Turning to `Cc1ccc(-n2ncc3c(=O)n(-c4ccc(C)c(C)c4)c(-c4ccco4)nc32)cc1`, the inhibition was 16.7%. With `Cc1ccc2oc(=O)c3cnn(CC(=O)N(Cc4ccco4)C4CCCCC4)c3c2c1`, the inhibition was 76.3% (active).

As to `Cc1cs/c(=N\N=C\c2ccc(O)cc2)n1Cc1ccco1`, the inhibition is 34.7%.

For the compound `COc1ccc(OCC(=O)N2CCN(C(=O)COc3ccccc3)CC2)cc1`, the inhibition was 24.9%. To `CCC(c1nnc(SCC(=O)NNC(=O)c2ccccc2)n1Cc1ccccc1)N(C)C` (stereo unspecified) belongs 35.9%.
